Here are results for 20 compounds from PubChem BioAssay (Tox21).

Structures are written as SMILES. Results filed as inconclusive are left out. Entries that show only a call come without a potency. Activity calls are given as the source filed them. Calls come from the whole dose curve.
Potency is the fitted concentration of half-maximal effect.

Chain of Acetylcholinesterase (Homo sapiens) (P22303 whole entry, looked up): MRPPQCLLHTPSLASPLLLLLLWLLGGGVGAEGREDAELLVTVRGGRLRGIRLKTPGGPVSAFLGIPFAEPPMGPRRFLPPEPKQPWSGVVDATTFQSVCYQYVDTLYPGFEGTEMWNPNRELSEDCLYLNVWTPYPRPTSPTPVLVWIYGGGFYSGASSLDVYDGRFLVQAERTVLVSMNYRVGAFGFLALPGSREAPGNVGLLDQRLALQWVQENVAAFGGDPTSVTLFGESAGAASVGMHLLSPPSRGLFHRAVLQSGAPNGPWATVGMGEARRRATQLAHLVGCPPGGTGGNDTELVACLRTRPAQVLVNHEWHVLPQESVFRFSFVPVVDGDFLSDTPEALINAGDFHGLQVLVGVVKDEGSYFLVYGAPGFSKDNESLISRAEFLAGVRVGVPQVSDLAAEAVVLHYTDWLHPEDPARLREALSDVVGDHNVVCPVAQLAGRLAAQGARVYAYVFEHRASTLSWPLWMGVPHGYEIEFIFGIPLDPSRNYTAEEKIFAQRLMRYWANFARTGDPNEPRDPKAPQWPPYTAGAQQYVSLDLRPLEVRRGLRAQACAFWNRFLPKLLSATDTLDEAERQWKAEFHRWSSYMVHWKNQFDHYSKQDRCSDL

This experiment concerns the target Acetylcholinesterase (Homo sapiens) (UniProt P22303). Nature of the experiment: Acetylcholinesterase (AChE) small molecule antagonists: colormetric cell-based qHTS assay (AID 1347395). Note: nearly all actives have a fitted effect of over 30% in size. The note with it: SH-SY5Y cells AChE activity, colorimetric (Ellman); series mostly up to 115 µM. The method, boiled down:
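SH-SY5Y cells, plated overnight at 37 C, were exposed to compounds for 30 min at 37 C and 5% CO2. Acetylthiocholine plus DTNB was then added, and thiocholine from endogenous AChE was quantified colorimetrically after 90 min at 37 C.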
In the case of `CC(C)C1CCC(Cc2ccc(Cl)cc2)C1(O)Cn1cncn1` (stereo not given), the Potency entry is “inactive”.

`O=C/C(Cl)=C(/Cl)C(=O)O`: the Potency entry is “inactive”.

As for `CC(c1ccc(O)cc1)c1ccc(O)cc1`, the Potency result is “inactive”.

Turning to `CC(=O)Nc1ccc2c(c1)Cc1ccccc1-2`, the Potency result was “inactive”.

As to `C[C@]12Cc3nonc3C[C@@H]1CC[C@@H]1[C@@H]2CC[C@@]2(C)[C@H]1CC[C@]2(C)O`, the Potency entry was “inactive”.

In the case of `O=c1[nH]c2ccccc2n1C1CCN(CCCC(c2ccc(F)cc2)c2ccc(F)cc2)CC1`, the Potency result was “inactive”.

As for `CC(Cl)CN(C)C` (stereo not given), the Potency entry was “inactive”.

As to `CN(C)C1CSSSC1`, the Potency result was “inactive”.

With `CCOP(=S)(OCC)SCS(=O)(=O)CC`, the Potency is 1590 nM (active).

For the compound `BrC(Br)C(Br)(Br)Br`, the Potency entry was “inactive”.

As to `N#Cc1ccccc1Cl`, the Potency result was “inactive”.

For `O=C(NC(=O)c1c(F)cccc1F)Nc1cc(Cl)c(OC(F)(F)C(F)F)c(Cl)c1`, the Potency result is “inactive”.

For `BrC(Br)Br`, the Potency result is “inactive”.

Take `CC(C)CC(C)Nc1ccc(Nc2ccccc2)cc1` (stereo not given): the Potency entry was “inactive”.

Regarding `Clc1ccc(C(c2ccc(Cl)cc2)C(Cl)(Cl)Cl)cc1`, the Potency result was “inactive”.

For the compound `CC[C@H](C)[C@H]1O[C@]2(C=C[C@@H]1C)C[C@@H]1C[C@@H](C/C=C(\C)[C@@H](O[C@H]3C[C@H](OC)[C@@H](O[C@H]4C[C@H](OC)[C@@H](O)[C@H](C)O4)[C@H](C)O3)[C@@H](C)/C=C/C=C3\CO[C@@H]4[C@H](O)C(C)=C[C@@H](C(=O)O1)[C@]34O)O2`, the Potency result was “inactive”.

For `COCC(=O)N(c1c(C)cccc1C)[C@H](C)C(=O)OC`, the Potency entry is “inactive”.

Regarding `[Hg+2].[I-].[I-]`, the Potency result is “inactive”.

In the case of `Brc1c(Br)c(Br)c(Oc2c(Br)c(Br)c(Br)c(Br)c2Br)c(Br)c1Br`, the activity, negative = inhibition was 0.803% [at 23.6 µM] (inactive).

As for `NC(=O)c1ccc(N)nc1`, the Potency entry is “inactive”.
